Screening data deposited in PubChem by ICCB-Longwood Screening Facility, Harvard Medical School.
S aureus helic: inhibitors of S. aureus replicative helicase, primary screen, biochemical, fluorescence unwinding readout; replicative DNA helicase (DnaC/DnaB), Staphylococcus aureus; purified S. aureus helicase, fluorescence unwinding assay; inhibition, % (test concentration not listed); 120,000 tested, 0.05% active; AID 485395, 2010; in the data active = inhibition above about 25%, passing the limit was not always enough;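 also: 0% = mean of negative control wells and 100% = mean of positive control wells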
Sa growth 42C: S. aureus growth inhibition at 42 and 30 °C, primary screen, LtaS inhibitor project, RN4220, two temperatures. OD600, 20 h, 42 °C; stronger effect = lower value. 170,000 tested, 0.53% active. relative growth, % (concentration not given with the values);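 active = relative growth at most 50% at the other temperature and 20+ points below 30 °C, or under 10% at both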
Active calls of the source: *; / = no result shown. This is one part of a sample in which hits are shown more often than they occur.

SMILES	S aureus helic	Sa growth 42C
c1ccc(-c2cnc3nonc3n2)cc1	14.0	0.8*
Cc1nc(C)c(-c2ccn(C(=O)c3ccc(Cl)cc3)n2)o1	/	80.9
O=C(Nc1nnc(C2=COCCO2)o1)c1cccc2ccccc12	7.0	92.5
CCn1c(O)c(C2=c3cc(Cl)ccc3=NC2=O)c2ccccc21	-13.0	92.8
O=C1NCCN1C(=O)NC1CCCCC1	4.0	84.6
COc1cccc(NC(=O)c2oc3ccccc3c2C)c1	4.0	101.0
CCOC(=O)c1noc(C)c1-c1csc(COc2ccccc2)n1	23.0	101.8
CC(C)N(Cc1ccccc1)S(=O)(=O)c1ccc(C(=O)Nc2nnc(-c3cccs3)o2)cc1	-7.0	7.3*
NC(N)=N/N=C/c1cn(-c2ccccc2)nc1-c1ccccc1	-19.0	-1.6*
COc1ccc(-c2nnc(NC(=O)c3ccc(S(=O)(=O)N4CCCCC4)cc3)o2)cc1	1.0	19.9
CN(Cc1ccccc1)S(=O)(=O)c1ccc(C(=O)Nc2nnc(-c3ccco3)o2)cc1	4.0	83.3
O=C1c2ccccc2C(=O)N1c1nccs1	-8.0	82.7
O=C(Oc1cccc2cccnc12)c1ccccc1F	9.0	0.8*
Cc1cc(NC(=O)c2ccc(N3C(=O)CCC3=O)cc2)nc2c1c(=O)oc1ccccc12	-11.0	0.1*
O=C(Nc1ccc(Cl)c(Cl)c1)Oc1ccc(NC(=O)c2ccco2)cc1	-2.0	3.7*
CCOC(=O)c1oc2ccccc2c1CN1C(=O)c2ccccc2C1=O	-20.0	92.0
CC(C)(C)C1CCc2nc(NC(=O)c3cccc(Cl)c3)sc2C1 (configuration not stated)	/	12.6*
Oc1c(CN2CCOCC2)ccc2ccccc12	3.0	106.7
CC(C)(C)C1CCc2nc(NC(=O)c3ccc([N+](=O)[O-])cc3)sc2C1 (configuration not stated)	/	95.2
COc1ccc2[nH]cc(CCSC(=N)N)c2c1	7.0	106.8
CCS(=O)(=O)c1ncc(Cl)c(C(=O)N2CCN(c3cccc(Cl)c3)CC2)n1	/	7.0*
Cc1ccc2oc(-c3ccccc3)cc(=O)c2c1	/	97.5
NNC(=O)c1cc2ncc(C(F)(F)F)cc2s1	29.0	0.0*
COCCn1c(SCC(=O)c2ccc3c(c2)OCCO3)nc2ccccc2c1=O	-1.0	91.4
Cc1ccc(S(=O)(=O)N2CCc3cc(C(=O)Nc4ccc(C)c(C)c4)ccc32)cc1	/	91.5
SMILES	S aureus helic	Sa growth 42C
CC1SC(=N)N(c2ncc(Cc3ccccc3Cl)s2)C1=O (configuration not stated)	1.0	-1.0*
CSc1ccc(CN(C)CC(=O)NC(=O)NC2CCCCC2)cc1	-4.0	85.2
Cc1ccc(C)c(NC(=O)c2ccccc2)c1	-1.0	85.7
Cc1ccc(CN2C(=O)CN(C3CCCC3)C(=O)C2c2ccc(F)cc2)cc1 (configuration not stated)	17.0	99.7
O=C(COC(=O)c1sc2ccccc2c1Cl)NCc1ccccc1	-30.0	97.1
O=C(Nc1nnc(C2=COCCO2)o1)c1ccc(Cl)cc1	22.0	3.7*
COCCNC(=O)Cn1cnc2c(nc3n2CCCCC3)c1=O	-30.0	86.7
Cc1ccc(Cn2ccsc2=NC(=O)COC(=O)C2=COCCO2)cc1	22.0	114.1
CCOC(=O)c1c(-c2c(Cl)cccc2Cl)noc1N	/	104.2
Cc1cc(NC(=O)c2ccccc2)nc2c1c(=O)oc1ccccc12	-5.0	/
COc1cccc(-c2nnc(NC(=O)c3ccc(S(=O)(=O)N4CCCCC4C)cc3)o2)c1 (configuration not stated)	4.0	2.4*
CCN(CC)C(=O)CSc1nc(-c2ccc(F)cc2)nc2c1Cc1c(CO)cnc(C)c1O2	10.0	83.0
NC(=O)C1CCCN1C(=O)CCC(=O)O (configuration not stated)	6.0	102.4
COc1ccc(OCC(O)Cn2c(=N)n(CCN3CCCCC3)c3ccccc32)cc1 (configuration not stated)	/	118.5
c1ccc2c(c1)nc1n2CCN1CCN1CCOCC1	7.0	106.5
Cn1c(=N)n(CCCOc2ccc(Br)cc2)c2ccccc21	-1.0	78.7
CC(C)n1nccc1NC(=O)c1cccnc1Sc1ccccc1	-9.0	98.6
Cc1n[nH]c(C)c1CCCOc1ccccc1	-2.0	8.3*
Cc1[nH]c2ccccc2c1C(c1ccncc1)N1CCN(C)CC1 (configuration not stated)	-27.0	/
CCCN=c1cc(-c2ccccc2)oc2ccc(C)cc12	65.0*	109.0
COCC(C)n1c(C)cc(C(=O)COC(=O)c2ccc(S(=O)(=O)N3CCCC3)cc2)c1C (configuration not stated)	5.0	97.8
CCOC(=O)c1sc(SC#N)c(C(=O)OCC)c1C	-19.0	69.8
Cc1ccccc1-c1nnc(C2CCN(S(=O)(=O)c3ccc4c(c3)CCCC4)CC2)o1	12.0	96.7
CC(C)N=C(N)/N=C(\N)Nc1ccc(Cl)cc1	/	94.3
CCOC(=O)c1c(-c2c(Cl)cccc2Cl)noc1C	/	0.5*
Cc1cccc(Cc2cnc(N3C(=N)SC(C)C3=O)s2)c1 (configuration not stated)	0.0	2.8*
Cc1cccc(N(C)S(=O)(=O)c2ccc3c(c2)CCN3C(=O)C2CC2)c1	7.0	96.5
N=c1n(CCN2CCCCC2)c2ccccc2n1CC(O)COc1ccc(Cl)cc1Cl (configuration not stated)	/	0.3*
CN1CCCN(C(=O)C23CC4CC(C)(CC(C)(C4)C2)C3)CC1	9.0	80.6
CC(=O)NC[C@H]1CN(c2ccc(N3CCOCC3)c(F)c2)C(=O)O1	/	-0.8*
